Several values for one entry are separate records, joined by “and”; a condition that tells them apart may be missing. Equal entries are not always repeated. Records with an inconclusive call do not appear. Activity calls are given as the source filed them. How the source made its calls, unless noted: active means hit-call score of the fitted dose curve at least 0.9, where 1 is the maximum; inconclusive means response in the unintended direction; inactive means score below 0.9.
system: not listed separately; assay: TAMU_PeakParms_SingleDonor1434_Asystole: Texas A&M University (TAMU) 1.5-hr Human Induced Pluripotent Stem Cell (iPSC)-derived Cardiomyocytes Calcium (Ca+2) Flux Assay for Cardiotoxicity: Asystole (quiescence of beating) (AID 2284328); details: not given
Procedure, shortened: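 Average Ca2+-flux peak frequency (beats/s) was recorded in single-donor iPSC-derived cardiomyocytes after 90 min exposure (0.2–100 uM final, 0.5% DMSO). Asystole POD set as EC95 against DMSO, no preprocessing.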

Q: For CCCC(CCC)C(=O)O, which outcome is on record?
A: inactive

Q: For COc1cc2c(c(OC)c1OC)-c1ccc(OC)c(=O)cc1[C@@H](NC(C)=O)CC2, which outcome is on record?
A: inactive

Q: With OC[C@H]1O[C@@](CO)(O[C@H]2O[C@H](CO)[C@@H](O)[C@H](O)[C@H]2O)[C@@H](O)[C@@H]1O as the compound, how does the outcome read?
A: inactive

Q: Which outcome does the source give for c1ccc2cc3ccccc3cc2c1 here?
A: inactive

Q: With CCN(CC)C(=S)SSC(=S)N(CC)CC as the compound, how does the outcome read?
A: inactive

system: Brachyury (BRA) Protein Expression, Deisenroth Lab, TBXT (gene 6862); assay: CCTE_Deisenroth_DEVTOX-GLR_legacy_Bra: (Legacy) CCTE's DevTox GLR-Endo Assay Evaluation of Brachyury (BRA) Protein Expression, Deisenroth Lab (AID 2284329; active means hit-call score of the fitted dose curve at least 0.9, where 1 is the maximum; inactive means score below 0.9); details: not given
Procedure, shortened: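 Percent Bra-positive cells, scored by high-content imaging against a threshold of 5x BMAD over the undifferentiated control median, with the 0.2% DMSO median subtracted. RUES2-GLR cultures were dosed twice at 24 h intervals across a 48 h differentiation, at 1 nM–200 uM in ten steps, with n=4 replicates.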

Q: With Nc1ccn([C@@H]2O[C@H](CO)[C@@H](O)[C@@H]2O)c(=O)n1 as the compound, how does the AC50 read?
A: 0.152 µM (active)

Q: With CCCC(CCC)C(=O)O as the compound, how does the outcome read?
A: inactive

Q: With NNC(=O)c1ccncc1 as the compound, how does the outcome read?
A: inactive

system: not listed separately; assay: CCTE_Deisenroth_DEVTOX-GLR_legacy_CellCount: (Legacy) Viability Assessment in CCTE's DevTox GLR-Endo Assay, Deisenroth Lab (AID 2284331; active means hit-call score of the fitted dose curve at least 0.9, where 1 is the maximum; inactive means score below 0.9); details: actives raise or lower the signal
Procedure, shortened: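 Viability is taken from imaged nuclei counts in fixed RUES2-GLR cultures after 48 h of differentiation under two 24 h-spaced chemical exposures, 10 concentrations from 1 nM to 200 uM, gain or loss versus DMSO baseline.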

Q: For Nc1ccn([C@@H]2O[C@H](CO)[C@@H](O)[C@@H]2O)c(=O)n1, which AC50 is on record?
A: 0.259 µM (active)

Q: Which outcome does the source give for CCCC(CCC)C(=O)O here?
A: inactive

Q: For NC(=O)N1c2ccccc2C=Cc2ccccc21, which AC50 is on record?
A: 67 µM (active)

Q: Which outcome does the source give for NNC(=O)c1ccncc1 here?
A: inactive

system: not listed separately; assay: VALA_TUBIPS_Antagonist_CellCount: Viability Assessment in the VALA Sciences human iPS-derived Endothelial Tubule Formation (TUBIPS) Antagonism Assay (AID 2284335); details: not given
Procedure: VALA_TUBIPS_Agonist is a cell-based, multiplexed assay that uses human iPS-derived endothelial cells (iPSC). Measurements were taken 72 hours after chemical dosing in a 96-well plate.VALA_TUBIPS_Antagonist_CellCount is the one of two assay components measured from the VALA_TUBIPS_Antagonist assay. It is designed to make measurements of viability, a form of viability reporter, as detected with fluorescence intensity signals by HCS Fluorescent Imaging technology. Data from the assay component VALA_TUBIPS_Antagonist_CellCount was analyzed at the endpoint, VALA_TUBIPS_Antagonist_CellCount, in the positive analysis fitting direction relative to DMSO as the negative control and baseline of activity. Using a type of viability reporter, loss-of-signal activity can be used to understand viability. To generalize the intended target to other relatable targets, this assay endpoint is annotated to the cell cycle intended target family, where the subfamily is cell count.
[…]

Q: Which outcome does the source give for CCCC(CCC)C(=O)O here?
A: inactive

Q: With CCCCCCCCCC as the compound, how does the outcome read?
A: inactive

Q: Which outcome does the source give for OCCNCCO here?
A: inactive

Q: With CCN(CC)C(=S)SSC(=S)N(CC)CC as the compound, how does the outcome read?
A: inactive

Q: With Cn1cc[nH]c1=S as the compound, how does the outcome read?
A: inactive

system: not listed separately; assay: VALA_MIGHUV1_ScratchOnly_WoundArea: VALA Sciences human Umbilical Vein Endothelial Cell Migration (MIGHUV) Assay, Area of Scratch Wound Inhibited Recovery (AID 2284336); details: not given
Procedure, shortened: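 Wound area remaining after 24 h recovery imaged by Hoechst nuclear fluorescence in scratched HUVEC cultures, chemicals added within 30 min of scratching across a 6-point series. Gain of signal fitted against 0.1% DMSO; cytochalasin D positive control.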

Q: Which outcome does the source give for CCCCCCCCCC here?
A: inactive

Q: With OCCNCCO as the compound, how does the outcome read?
A: inactive

Q: Which outcome does the source give for CCN(CC)C(=S)SSC(=S)N(CC)CC here?
A: inactive

Q: With Cn1cc[nH]c1=S as the compound, how does the outcome read?
A: inactive

system: not listed separately; assay: VALA_TUBHUV_Agonist_TubuleLength: VALA Sciences human Umbilical Vein Endothelial Tubule Formation (TUBHUV) Agonism Assay (AID 2284337); details: not given
Procedure, shortened: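 Tubule length quantified by CD31 immunofluorescence imaging after fixation. HUVEC-HDF co-cultures (1:3) pre-grown 3 days with 10 ng/ml VEGF, then dosed 3 days in VEGF medium; 0.1 % DMSO vehicle baseline.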

Q: With OCCNCCO as the compound, how does the outcome read?
A: inactive

Q: Which outcome does the source give for CCN(CC)C(=S)SSC(=S)N(CC)CC here?
A: inactive

Q: With Cn1cc[nH]c1=S as the compound, how does the outcome read?
A: inactive

system: not listed separately; assay: VALA_TUBIPS_Agonist_CellCount: Viability Assessment in the VALA Sciences human iPS-derived Endothelial Tubule Formation (TUBIPS) Agonism Assay (AID 2284338); details: not given

Q: Which AC50 does the source give for CCCCCCCCCC here?
A: 7.79 µM (active)

Q: With OCCNCCO as the compound, how does the outcome read?
A: inactive

Q: Which outcome does the source give for CCN(CC)C(=S)SSC(=S)N(CC)CC here?
A: inactive

Q: For Cn1cc[nH]c1=S, which outcome is on record?
A: inactive

system: not listed separately; assay: CCTE_Mundy_HCI_iCellGluta_NOG_NeuronCount: CCTE's Neurite Outgrowth Assay in iCellGluta cells for Neuron Count, Mundy Lab (AID 2284340); details: not given;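 further: cells fixed about 48 h after compound addition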
Procedure, shortened: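 Neuron count read by automated high-content imaging of Hoechst 33342 and betaIII-tubulin/Alexa Fluor-488 labelling in human iPSC glutamatergic neurons. Activity fitted relative to DMSO.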

Q: Which AC50 does the source give for Nc1ccn([C@@H]2O[C@H](CO)[C@@H](O)[C@@H]2O)c(=O)n1 here?
A: 415 nM (active) and 814 nM (active)

Q: Which outcome does the source give for OC(O)(C(F)C(O)(O)C(F)(F)F)C(F)(F)F here?
A: inactive

Q: For FC(F)=C(F)C(F)(F)C(F)(F)C(F)(F)C(F)(F)C(F)(F)C(F)(F)F, which outcome is on record?
A: inactive

Q: With c1ccc2cc3ccccc3cc2c1 as the compound, how does the outcome read?
A: inactive

Q: For O=C(Cl)C(F)(F)C(F)(F)C(F)(F)C(=O)Cl, which outcome is on record?
A: inactive

Q: With Cn1cc[nH]c1=S as the compound, how does the outcome read?
A: inactive

system: SRY-box transcription factor 17 (SOX17) Protein Expression, Deisenroth Lab, SOX17 (gene 64321); assay: CCTE_Deisenroth_DEVTOX-GLR_legacy_Sox17: (Legacy) CCTE's DevTox GLR-Endo Assay Evaluation of SRY-box transcription factor 17 (SOX17) Protein Expression, Deisenroth Lab (AID 2284341; active means hit-call score of the fitted dose curve at least 0.9, where 1 is the maximum; inactive means score below 0.9); details: actives raise or lower the signal
Procedure: CCTE_Deisenroth_DEVTOX-GLR_legacy assay is a cell-based, multiplex-readout assay that uses RUES2-GLR, a human pluripotent cell line, with measurements taken at 48 hours after chemical dosing in a 384-well microplateCCTE_Deisenroth_DEVTOX-GLR_legacy_Sox17 is one of 4 assay components calculated from the CCTE_Deisenroth_DEVTOX-GLR_legacy assay and it measures an increase in the percentage of cells in an endoderm state. It is designed to make measurements of inducible reporter a form of fluorescent protein induction as detected with optical fluorescence microscopy. Percentage Sox17+ cells are determined by calculating the number of Sox17+ cells divided by cell count. A cell is Sox17+ if the cell Sox17 mean intensity is 5x BMAD above the pluripotent control median cell Sox17 mean. The assay endpoints were analyzed with bidirectional fitting relative to 0.2% DMSO control in the CCTE_Deisenroth_DEVTOX-GLR_Endo assay.Data from the assay component CCTE_Deisenroth_DEVTOX-GLR_legacy_Sox17 was analyzed into 1 assay endpoint. This assay endpoint, CCTE_Deisenroth_DEVTOX-GLR_legacy_Sox17, was analyzed with bidirectional fitting relative to DMSO as the negative control and baseline activity. Using a type of inducible reporter, gain or loss-of-signal activity can be used to understand changes in gene expression. Furthermore, this assay endpoint can be referred to as a primary readout, because this assay has produced multiple assay endpoints where this one serves as a measure of endoderm differentiation. To generalize the intended target to other relatable targets, this assay endpoint is annotated to the transcription factor intended target family, where the subfamily is SRY-related HMG-box.
All assay protocols are aligned to the DevTox GLR-Endo assay workflow. Cells are seeded into 384-well microplates for 24 hours prior to initiating differentiation in defined media for a total duration of 48 hours. A total of two chemical exposures are administered in 24-hour intervals during the 48-hour differentiation period. At the assay termination point, cells are fixed and stained with a fluorescent dye demarcating the nucleus. High-content imaging is used to acquire brightfield and fluorescent channel images across 5 fields per well. Cell identification and mean biomarker fluorescence intensities are calculated with image analysis software to determine the total cell counts for viability assessment and the biomarker expression frequency for each lineage-dependent assay. A typical experimental design tests a 10-point concentration series (1 nM - 200 uM) for 28 compounds in single technical replicate. […]

Q: With Nc1ccn([C@@H]2O[C@H](CO)[C@@H](O)[C@@H]2O)c(=O)n1 as the compound, how does the AC50 read?
A: 0.554 µM (active)

Q: For CCCC(CCC)C(=O)O, which outcome is on record?
A: inactive

Q: For NC(=O)N1c2ccccc2C=Cc2ccccc21, which AC50 is on record?
A: 100 µM (active)

Q: For NNC(=O)c1ccncc1, which outcome is on record?
A: inactive

Source: PubChem BioAssay (EPA / NIEHS)
